Values joined by “and” are separate entries in the source; they are usually repeats but may differ in a detail not shown here. Identical values can stand only once. Among all 410,000 compounds or so, about 18,000 (4.4%) were called active. About 7% were inconclusive and are not listed. No stated cut-off is given here; in the data, active means activity change below about -60%; inconclusive means no clear call, values can overlap the other calls; inactive means above about -39%. The full list was thinned out, with actives kept by preference.
assay: qHTS Assay for inhibitors of the human cytomegalovirus (HCMV); details: HFF cells, HCMV-luciferase reporter, 72 h; at 57.5 µM; hits give low values
Method in brief: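 Two-dose cell screen: HFF monolayers treated with compounds and infected with luciferase-expressing HCMV at 1 PFU/cell, 72 h at 37C, then lysed for luciferase measurement.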
On the % scale 0 is the no-effect control and ±100 the full control effect.

Structure (SMILES) | activity change, negative = inhibition
CCc1ccc(C(=O)C(C)OC(=O)CN2C(=O)NC3(CCCC3)C2=O)cc1 (centres undefined) | -31.9% (inactive)
Cc1ccc(-c2nnc(CN3CCN(C)CC3)o2)cc1 | 145% (inactive)
COc1ccc(-c2ccc(=O)n(CC(=O)Nc3ccc(Br)cc3F)n2)cc1 | -10.5% (inactive)
COc1ccccc1NC(=O)C1=C(C)Nc2ncnn2C1c1sccc1C (centres undefined) | 18% (inactive)
CCc1ccc(CNC(=O)c2cc3c(=O)n(CC)c4ccccc4c3s2)cc1 | -16.1% (inactive)
O=C(Nc1ccccc1Br)c1cc(CN2CCCC2)on1 | 27.2% (inactive)
COc1ccc(C(=O)NC2CCCc3c2cnn3-c2cccc(C)c2C)c(OC)n1 (centres undefined) | -87% (active)
COc1cccc(CNn2cn[nH]c2=S)c1OCc1ccccc1 | -23.6% (inactive)
COc1ccccc1Oc1ccc(S(=O)(=O)Nc2cccnc2)cc1 | -79.4% (active)
Cc1ccccc1C(CC(=O)c1cccs1)C(C#N)C#N (centres undefined) | -89.2% (active)
O=C(CSc1ccccc1)Nc1cccc(S(=O)(=O)N2CCCCC2)c1 | -4.82% (inactive)
CSc1ccc(CNCCN2CCOCC2)cc1 | 0% (inactive)
CC[C@@H](C)[C@H](NC(=O)CCc1c(C)c2cc3c4c(oc3c(C)c2oc1=O)CCCC4)C(=O)O | -33.8% (inactive)
CC(CNC(=O)c1nnc(Cc2cccc(F)c2)o1)c1ccccc1 (centres undefined) | -15.6% (inactive)
CCOC(=O)CN1C(=O)C(O)(CC(=O)c2ccccn2)c2ccccc21 (centres undefined) | 12.1% (inactive)
CCn1c(NCCc2ccc(OC)c(OC)c2)nc2c1c(=O)n(C)c(=O)n2C | -71.3% (active)
COc1cc(C(=O)N2CCN(c3ccc(Nc4ccc(C)cc4)nn3)CC2)cc(OC)c1OC | 36.3% (inactive)
COc1ccc(-c2onc(C)c2C)cc1S(=O)(=O)NCc1cccs1 | 86.9% (inactive)
Cc1ccc2nc(/C(C#N)=C/c3ccc(-c4ccc(C(=O)OC(C)C)cc4)o3)[nH]c2c1 | 41% (inactive)
CC(=O)c1ccc(S(=O)(=O)N2CCC(Oc3ccc(-n4cnnn4)cc3)CC2)cc1 | -16.1% (inactive) and 9.96% (inactive)
CCOC(=O)C(CCOc1cccc(CC)c1)C(=O)OCC | -23.8% (inactive)
Cc1csc2nc(COC(=O)c3ccc(NC(=O)COc4ccccc4F)cc3)cc(=O)n12 | 14.4% (inactive)
CCOc1cc(-c2nnc(SCC(=O)NC3CCCCC3)nc2-c2ccc(OC)c(OCC)c2)ccc1OC | 8.79% (inactive)
O=C1CCC([N+](=O)[O-])C(c2ccccc2Br)N1 (centres undefined) | -6.17% (inactive)
Cc1cc([N+](=O)[O-])c(NC2CCCCC2)c([N+](=O)[O-])c1 | -18.1% (inactive)
Oc1c(C(c2ccc(F)cc2)N2CCN(Cc3ccccc3)CC2)sc2nc(-c3ccco3)nn12 (centres undefined) | -3% (inactive)
CCOC(=O)[C@]12CCC=C1N(CCC1=CCCCC1)C(=O)[C@H](CC(=O)NCc1ccc(C)o1)C2 | -0.404% (inactive)

Structure (SMILES) | activity change, negative = inhibition
CCn1cc(C(=O)N2CCN(c3cc(Cl)ccc3C)CC2)c(=O)c2cc(S(=O)(=O)N3CCCC3)ccc21 | -11.4% (inactive)
Cn1c(=O)c(=O)n(C)c2cc(NC(=O)c3ccccc3Br)ccc21 | -5.7% (inactive)
Fc1ccc2nc(-c3ccccc3)nc(SCc3nnc(-c4ccccc4)o3)c2c1 | 1.64% (inactive)
Cn1c(=O)c2c(nc(NCCc3ccccc3)n2Cc2ccccc2)n(C)c1=O | -84.2% (active)
CCN1/C(=C\c2ccc3ccccc3[n+]2CC)Sc2cc(C)ccc21 | -99.8% (active)
CCCN(CCC)CCNC(=O)Cn1cnc2sc(C)c(S(=O)(=O)N3CCC(C)CC3)c2c1=O | 3.59% (inactive)
O=C(NCC12CC3CC(CC(C3)C1)C2)c1cc2nc(-c3ccccc3)cc(C(F)(F)F)n2n1 | -2.2% (inactive)
C[C@H]1Cn2cnc(C(=O)N[C@H](C)c3ccccc3)c2C(=O)N1 | -3.07% (inactive)
Cc1ccc(NC(=O)c2ccc(S(=O)(=O)NCC3CCCO3)cc2)cc1C (centres undefined) | 0.647% (inactive)
Cc1cc(Cl)ccc1C(=O)C1CCCN(C(=O)c2nonc2C)C1 (centres undefined) | -27.9% (inactive)
Cc1cccc(C)c1NC(=O)CNC(=O)c1ccc(N2CCOCC2)c([N+](=O)[O-])c1 | 25.4% (inactive)
CCCOc1ccc(Cc2c(O)nc(SC)[nH]c2=O)cc1C | 15.7% (inactive)
CCOC(=O)c1ccc(N2C(=O)c3n[nH]c(C)c3C2c2ccc(O)c(OC)c2)cc1 (centres undefined) | -24.9% (inactive)
N#CC(C#N)=CN=c1ccn(Cc2ccc(Cl)cc2Cl)cc1 | -94.3% (active)
Cn1nccc1C(=O)NC1CCCc2c1cnn2-c1ccc(F)cc1F (centres undefined) | -81.5% (active)
Cn1c(=O)n(C)c2cc(NS(=O)(=O)c3ccc(F)cc3)ccc21 | 1.03% (inactive) and 221% (inactive)
C=CCSc1nnc2c(n1)-c1cccc3cccc-2c13 | 41.1% (inactive)
O=C(NCCc1ccc(F)cc1)c1ccc(S(=O)(=O)N2CCCCC2)cc1 | -3.57% (inactive)
O=C(COc1ccccc1F)OCc1cc(=O)n2nc(C3CCCCC3)sc2n1 | 11.6% (inactive)
CSc1nc2ccc(S(=O)(=O)N3CCc4ccccc43)cc2s1 | -81.9% (active)
COc1ccc(N(C)C(=O)C2CCN(S(=O)(=O)c3cc(Br)cc4c3N(C(C)=O)CC4)CC2)cc1 | 8.13% (inactive)
O=C1NC(=O)N(CCc2ccc(F)cc2)C(=O)/C1=C/C=C/c1ccccc1 | -71.6% (active)
CCN(CC)C(=O)c1ccc(NC(=O)c2cc(-n3cnnc3)ccc2Cl)cc1 | 34.8% (inactive)
CCOC(=O)c1cc2c(=O)[nH]c(C(Cl)(Cl)Cl)nc2o1 | -14.4% (inactive)
COc1ccc2c(c1)C(C)=CC(C)(C)N2C(=O)CNCc1ccc2c(c1)OCO2 | -9.9% (inactive)
CCOc1ccc(OCC)c(Nc2nc3ccccc3n3nnnc23)c1 | -1.18% (inactive)
Cc1nc2nc(NCc3cccc(Br)c3)[nH]n2c(=O)c1Cc1ccccc1 | -3.03% (inactive)
